Experimental data as given in PubChem BioAssay (NCI).
Compounds without any hit were thinned out: in the full panel of roughly 83,000, 20% have a hit.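 Treatment: one concentration, 48 hours, 96-well format. Scoring: percent growth, with anything below 10 considered active.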 Values without a mark were called inactive. Active and inactive are the calls of the source.

What was measured:
Assay in all cases: NCI-60 one-dose screen, 48 h (100 = growth as untreated, 0 = no growth, -100 = all killed)
Settings in all cases: 10 µM unless noted
SR leukemia = test system: SR leukemia
OVCAR-8 ovarian = test system: OVCAR-8 ovarian
OVCAR-5 ovarian = test system: OVCAR-5 ovarian
SK-OV-3 ovarian = test system: SK-OV-3 ovarian
IGROV1 ovarian = test system: IGROV1 ovarian
OVCAR-3 ovarian = test system: OVCAR-3 ovarian
HS 578T breast = test system: HS 578T breast
NCI/ADR-RES ovarian = test system: NCI/ADR-RES ovarian
T-47D breast = test system: T-47D breast
BT-549 breast = test system: BT-549 breast
MDA-MB-435 melanoma = test system: MDA-MB-435 melanoma
SW-620 colon = test system: SW-620 colon
MCF7 breast = test system: MCF7 breast
HCT-116 colon = test system: HCT-116 colon
HCC-2998 colon = test system: HCC-2998 colon
KM12 colon = test system: KM12 colon
OVCAR-4 ovarian = test system: OVCAR-4 ovarian
RPMI-8226 leukemia = test system: RPMI-8226 leukemia

Compound	growth (SR leukemia)	growth (OVCAR-8 ovarian)	growth (OVCAR-5 ovarian)	growth (SK-OV-3 ovarian)	growth (IGROV1 ovarian)	growth (OVCAR-3 ovarian)	growth (HS 578T breast)	growth (NCI/ADR-RES ovarian)	growth (T-47D breast)	growth (BT-549 breast)	growth (MDA-MB-435 melanoma)	growth (SW-620 colon)	growth (MCF7 breast)	growth (HCT-116 colon)	growth (HCC-2998 colon)	growth (KM12 colon)	growth (OVCAR-4 ovarian)	growth (RPMI-8226 leukemia)
Cc1[nH]c(C(=O)Nc2ccc(C(=O)N3CCNCC3)cc2OC(C)C)c(Cl)c1Cl	-34.3% (active)	87.1%	90.3%	89.3%	69.5%	71.4%	73%	80.5%	64.1%	93%	35.9%	-55.8% (active)	60%	14.5%	-45.9% (active)	50.9%		
Cc1c(C(=O)NCCCc2ccccc2)sc2ncc(-c3ccc(Br)cc3)n12	106%	105%	107%	99.5%	100%	112%	104%	107%	103%	110%		105%	94.3%		110%	100%		
COc1ccc(C2CC(c3ccc(Nc4nc(Nc5ccc(F)cc5)nc(Nc5ccc(Cl)cc5)n4)cc3)=NN2C(C)=O)cc1 (centres undefined)	107%		104%	107%	40.4%	128%	108%	85%	72.5%	143%	97.1%	109%	105%	94.6%	99.7%	135%	99.3%	
CN1C(=O)CNC(=O)[C@H](NC(=O)c2nc3ccccc3cc2O)CSSC[C@H]1C(=O)NCCCc1nc2ccccc2cc1O	-46.3% (active)	86.2%	121%	113%		9.86% (active)	90.7%	102%	78%		44%	48.2%	55.1%	70%	74.7%	27%		
CCCCCCCNC(=O)CCCNc1ncnc2c1ncn2-c1cccc(C(C)O)c1 (centres undefined)	84.2%	91.1%	88.2%	104%		87.1%	97.4%	95.8%	74.1%		97.5%	101%	86.6%	104%	103%	95.6%	84.8%	
O=C1COCCN1c1ccc(NCc2cn(C(=O)c3ccc(Cl)cc3)c3ccccc23)cc1		66%	-25.7% (active)	15.7%	-2.18% (active)	10.6%	72.9%	67%	-12.7% (active)	41.9%	92.6%	40.4%	10.1%	7.09% (active)	91%	97.1%	3.22% (active)	52.6%
CC(C)n1cnc2c(Nc3cccc(Cl)c3)nc(N[C@H]3CCCC[C@@H]3N)nc21	13.9%		50.4%	80.6%	29.4%	61.2%	66.7%	61.4%	64.8%	63%	47.5%	55.5%	40.9%	28.1%	23.4%	13.5%	55.4%	
CCOC(=O)c1cn2ncnc(Oc3ccc(NC(=O)NCCN(CC)CC)c(Cl)c3)c2c1C	-26.6% (active)	81%	80.8%	92.1%	87.3%		77.7%	77.6%	45.4%	81.9%	9.11% (active)	28.7%	58.1%	36.5%	68.3%	96.4%		
O=C(O)c1cn(C2CC2)c2cc(N3CCN(C(=O)Nc4nc(-c5ccccc5)cs4)CC3)c(F)cc2c1=O	4.63% (active)	13.8%	50.3%	14.7%		7.8% (active)	40.6%	76.7%	23.2%		21%	29.4%	7.78% (active)	17.5%	34.4%	13.8%	62.4%	
O=C1c2cccc3cccc(c23)C(=O)N1Nc1nc(NC2CCCCC2)nc(N2CCOCC2)n1	91%	99%	95.6%	95.7%	90.3%	103%	99.4%	99.8%	88.4%	110%	103%	98.1%	89.3%		111%	98.9%		
CN1C(=C2C(=O)OC(C)(C)OC2=O)CCC1C(=O)NCc1ccc(Cl)cc1Cl (centres undefined)	94.7%		94.9%	85.8%	99.8%		97.5%	101%	97.4%	107%	109%	104%	98.3%	88.3%	96.5%	98.5%	98.2%	
c1ccc(OCc2nnc(-c3ccc(Oc4ccccc4)cc3)o2)cc1	85.8%	99.1%	104%	96.9%			99%		74.3%	101%	101%	103%	99.3%	100%		93.7%	98.7%	
CCOC(=O)c1cn2ncnc(Oc3ccc(NC(=O)NCCN4CCOCC4)c(Cl)c3)c2c1C	105%	101%	96.4%	92.2%	101%	105%	91.4%	101%	80.6%	96.5%	97.3%	94.1%	88.5%			103%		
Cc1ccc(NC2=C(Cl)C(=O)c3nc(C)ccc3C2=O)cc1	21.8%	-49.4% (active)	-11.6% (active)	88.7%	-75.5% (active)	-76.7% (active)	27.9%	30.6%	-47.5% (active)	44.9%		-30.7% (active)	-66.1% (active)	-39.5% (active)	4.99% (active)	36.6%		
N#CC1=C(N)Oc2c(sc3c(Br)cccc23)C1c1ccc(Br)cc1 (centres undefined)	4.23% (active)	36.1%	56.3%	36%		-8.57% (active)	14.1%	2.32% (active)	23.3%	48.3%	-53% (active)	24.4%	10.9%	26.6%	12.9%	17.8%		
N#CC1=C(N)Oc2c(sc3c(Br)cccc23)C1c1ccc([N+](=O)[O-])cc1 (centres undefined)	-8.87% (active)	25.3%	31.1%	34%		3.67% (active)	10.8%	-26.9% (active)	64.9%	28.8%	-58.4% (active)	18.1%	10.2%	8.77% (active)	10.2%	8.9% (active)		
Cc1nc2ccccc2n1-c1ncnc2c1CC(C)c1ccccc1N2C (centres undefined)	19.7%	85%	101%	85.9%		94.6%	82.5%		72.1%	92.3%	8.87% (active)	68%	61.8%	96.2%	90%	73.6%	92.4%	
CCOC(=O)c1sc2ncc(-c3ccc(OC)cc3)n2c1C	104%	91.6%	105%	78.7%		108%	94.1%	92.3%	93.6%	102%		94.1%	89.9%	92.4%	105%	101%		
CC/C=C\C[C@@H]1C/C=C2/C(=O)C=C[C@H]2C/C=C\CCCC(=O)O1	-30.3% (active)	4.94% (active)	-32.8% (active)	-8.9% (active)		-95.4% (active)	-1.47% (active)		10.3%	-55.7% (active)	-59.1% (active)	-65.1% (active)	-9.37% (active)	-93.5% (active)	-83.3% (active)	-92.3% (active)	5.92% (active)	
CCc1cccc2c3c(sc12)C(c1ccc(F)cc1)C(C#N)=C(N)O3 (centres undefined)	27.3%	32.9%	32.6%	78.5%	31.1%	10.9%	26.7%	14%	42.1%	19.7%		30.3%	16.1%	17.7%	15.4%	25.1%		
